# Target: PUM1 PUF domain R5-RQG (Homo sapiens, UniProt Q14671 828-1176, C1007R;R1008Q;Q1011G)
# Assay: yeast three-hybrid, YBZ-1, SC-Leu-His + 0.5 mM 3-AT, 4 days
# Settings: tags: N-Gal4 AD-HA kept; label: inside an RPR1-promoter hybrid RNA with tandem MS2 sites; ssRNA
# Procedure, shortened: (§1)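 Pumilio-1 PUF domain libraries, randomized (NNK) at the three base-contacting residues of each repeat, were co-expressed with matching RNA elements from a centromeric plasmid in strain YBZ-1 (LexA–MS2 coat fusion, HIS3 reporter). Transformants were plated on SC-Leu (input) and SC-Leu-His + 0.5 mM 3-AT (selection) for four days, and repeat regions were PCR-amplified and Illumina-sequenced. The interaction score is the log2 change in variant frequency from input to selection, with pseudocount 1 where absent.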
row,Sequence,binding signal
1,GGCUAGAACUAGUGGAUCCCCCGGCGCCCGGCGGCUCGAGCCCGGGUAAGUGUGAAUAGUCUGCAUGCCGCCGGGCGCCAUGCCUGCAGGUCGACUCUAGAAAACAUG,0.9 log2 enrichment (interaction score)
2,GGCUAGAACUAGUGGAUCCCCCGGCGCCCGGCGGCUCGAGCCCGGGUAAGUGUCAAUAGUCUGCAUGCCGCCGGGCGCCAUGCCUGCAGGUCGACUCUAGAAAACAUG,5.03 log2 enrichment (interaction score)
3,GGCUAGAACUAGUGGAUCCCCCGGCGCCCGGCGGCUCGAGCCCGGGUAAGUGUAAAUAGUCUGCAUGCCGCCGGGCGCCAUGCCUGCAGGUCGACUCUAGAAAACAUG,0.8 log2 enrichment (interaction score)
4,GGCUAGAACUAGUGGAUCCCCCGGCGCCCGGCGGCUCGAGCCCGGGUAAGUGUUAAUAGUCUGCAUGCCGCCGGGCGCCAUGCCUGCAGGUCGACUCUAGAAAACAUG,5 log2 enrichment (interaction score)

# Target: PUM1 PUF domain R3-TRR (Homo sapiens, UniProt Q14671 828-1176, C935T;Q939R)
# Assay: as above
# Settings: tags: N-Gal4 AD-HA kept; label: inside an RPR1-promoter hybrid RNA with tandem MS2 sites; ssRNA
# Procedure, shortened: as §1
row,Sequence,binding signal
1,GGCUAGAACUAGUGGAUCCCCCGGCGCCCGGCGGCUCGAGCCCGGGUAAGUGUAAUUAGUCUGCAUGCCGCCGGGCGCCAUGCCUGCAGGUCGACUCUAGAAAACAUG,3.68 log2 enrichment (interaction score)
2,GGCUAGAACUAGUGGAUCCCCCGGCGCCCGGCGGCUCGAGCCCGGGUAAGUGUAACUAGUCUGCAUGCCGCCGGGCGCCAUGCCUGCAGGUCGACUCUAGAAAACAUG,5.18 log2 enrichment (interaction score)
3,GGCUAGAACUAGUGGAUCCCCCGGCGCCCGGCGGCUCGAGCCCGGGUAAGUGUAAGUAGUCUGCAUGCCGCCGGGCGCCAUGCCUGCAGGUCGACUCUAGAAAACAUG,1.75 log2 enrichment (interaction score)
4,GGCUAGAACUAGUGGAUCCCCCGGCGCCCGGCGGCUCGAGCCCGGGUAAGUGUAAAUAGUCUGCAUGCCGCCGGGCGCCAUGCCUGCAGGUCGACUCUAGAAAACAUG,1.03 log2 enrichment (interaction score)

# Target: PUM1 PUF domain R4-WSC (Homo sapiens, UniProt Q14671 828-1176, N971W;H972S;Q975C)
# Assay: as above
# Settings: tags: N-Gal4 AD-HA kept; label: inside an RPR1-promoter hybrid RNA with tandem MS2 sites; ssRNA
# Procedure, shortened: as §1
row,Sequence,binding signal
1,GGCUAGAACUAGUGGAUCCCCCGGCGCCCGGCGGCUCGAGCCCGGGUAAGUGUACAUAGUCUGCAUGCCGCCGGGCGCCAUGCCUGCAGGUCGACUCUAGAAAACAUG,2.22 log2 enrichment (interaction score)
2,GGCUAGAACUAGUGGAUCCCCCGGCGCCCGGCGGCUCGAGCCCGGGUAAGUGUAAAUAGUCUGCAUGCCGCCGGGCGCCAUGCCUGCAGGUCGACUCUAGAAAACAUG,2.87 log2 enrichment (interaction score)
3,GGCUAGAACUAGUGGAUCCCCCGGCGCCCGGCGGCUCGAGCCCGGGUAAGUGUAUAUAGUCUGCAUGCCGCCGGGCGCCAUGCCUGCAGGUCGACUCUAGAAAACAUG,4.12 log2 enrichment (interaction score)

# Target: T1, PUM1 PUF domain R6-KWQ (Homo sapiens, UniProt Q14671 828-1176, N1043K;Y1044W)
# T1 sequence: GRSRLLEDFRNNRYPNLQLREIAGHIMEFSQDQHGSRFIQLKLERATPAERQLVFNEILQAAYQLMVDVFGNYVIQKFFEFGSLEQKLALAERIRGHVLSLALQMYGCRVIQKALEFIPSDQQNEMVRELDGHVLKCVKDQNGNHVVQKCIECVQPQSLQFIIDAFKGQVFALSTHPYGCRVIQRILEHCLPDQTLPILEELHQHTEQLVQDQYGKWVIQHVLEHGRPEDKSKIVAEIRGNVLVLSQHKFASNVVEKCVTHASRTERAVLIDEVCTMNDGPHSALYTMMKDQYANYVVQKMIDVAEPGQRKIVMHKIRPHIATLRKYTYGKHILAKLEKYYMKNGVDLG
# Assay: as above
# Settings: tags: N-Gal4 AD-HA kept; label: inside an RPR1-promoter hybrid RNA with tandem MS2 sites; ssRNA
# Procedure, shortened: as §1
row,Sequence,binding signal
1,GGCUAGAACUAGUGGAUCCCCCGGCGCCCGGCGGCUCGAGCCCGGGUAAGUGAAAAUAGUCUGCAUGCCGCCGGGCGCCAUGCCUGCAGGUCGACUCUAGAAAACAUG,2.19 log2 enrichment (interaction score)
2,GGCUAGAACUAGUGGAUCCCCCGGCGCCCGGCGGCUCGAGCCCGGGUAAGUGUAAAUAGUCUGCAUGCCGCCGGGCGCCAUGCCUGCAGGUCGACUCUAGAAAACAUG,2.54 log2 enrichment (interaction score)
3,GGCUAGAACUAGUGGAUCCCCCGGCGCCCGGCGGCUCGAGCCCGGGUAAGUGCAAAUAGUCUGCAUGCCGCCGGGCGCCAUGCCUGCAGGUCGACUCUAGAAAACAUG,5.25 log2 enrichment (interaction score)

# Reference: publication PMC8384837, “Expanding the binding specificity for RNA recognition by a PUF domain”
